Assay results as given in PubChem BioAssay (EPA / NIEHS).
Several values for one entry are separate records, joined by “and”; a condition that tells them apart may be missing. Equal entries are not always repeated. Some structures have more than one record in an assay (separate samples or runs), and their calls can disagree. Activity calls are given as the source filed them. Rule for the calls: active = hit-call score of the fitted dose curve at least 0.9, where 1 is the maximum; inactive = score below 0.9.

Legend:
[1] = read-out: flavin-containing dimethylaniline monooxygenases 3 (FMO3), FMO3 (gene 2328); experiment: LTEA_HepaRG_FMO3: Life Technologies and Expression Analysis (LTEA) Assay for flavin-containing dimethylaniline monooxygenases 3 (FMO3) using HepaRG (AID 2283453); conditions: mRNA level, 48 h; actives raise or lower the signal;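 for AC50: differentiated human HepaRG liver cells in serum-free induction medium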
Method in brief: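 HepaRG, 48 h exposure, 8-pt half-log series from 100 uM, 0.5% DMSO vehicle, duplicates; FMO3 transcript by Fluidigm TaqMan qRT-PCR, housekeeping-normalized; gain/loss fit vs DMSO.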

[2] = read-out: Cytochrome P450 (CYP1A1), CYP1A1 (gene 1543); experiment: LTEA_HepaRG_CYP1A1: Life Technologies and Expression Analysis (LTEA) Assay for Cytochrome P450 (CYP1A1) using HepaRG (AID 2283454); conditions: mRNA level, 48 h; actives raise or lower the signal
Method in brief: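 qRT-PCR read-out: CYP1A1 transcript normalized to three housekeeping genes, fitted bidirectionally against 0.5% DMSO vehicle baseline. Human HepaRG cells, 48 h chemical exposure, 8-point half-log series topping at 100 uM.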

[3] = read-out: Forkhead box O1 (FOXO1), FOXO1 (gene 2308); experiment: LTEA_HepaRG_FOXO1: Life Technologies and Expression Analysis (LTEA) Assay for Forkhead box O1 (FOXO1) using HepaRG (AID 2283456); conditions: mRNA level, 48 h; actives raise or lower the signal
Method in brief: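 Readout is FOXO1 transcript level by multiplexed qRT-PCR against three housekeeping genes, curve-fitted in both directions relative to 0.5% DMSO vehicle. Human HepaRG cultures received chemicals for 48 h, up to 100 uM in half-log steps.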

[4] = read-out: growth arrest and DNA damage 45 (GADD45A), GADD45A (gene 1647); experiment: LTEA_HepaRG_GADD45A: Life Technologies and Expression Analysis (LTEA) Assay for growth arrest and DNA damage 45 (GADD45A) using HepaRG (AID 2283458); conditions: mRNA level, 48 h; actives raise or lower the signal
Method in brief: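 Differentiated HepaRG cells were exposed in duplicate for 48 h in serum-free induction medium to 8-point half-log concentrations up to 100 uM in 0.5% DMSO. GADD45A mRNA was measured by TaqMan qRT-PCR, normalized to ACTB, GAPDH and POLR2A, with bidirectional fitting versus DMSO.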

[5] = read-out: Forkhead box O3 (FOXO3), FOXO3 (gene 2309); experiment: LTEA_HepaRG_FOXO3: Life Technologies and Expression Analysis (LTEA) Assay for Forkhead box O3 (FOXO3) using HepaRG (AID 2283459); conditions: mRNA level, 48 h; actives raise or lower the signal
Method in brief: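 HepaRG, 48 h post-dose; 8 conc., half-log from 100 uM, 0.5% DMSO, duplicates; serum-free induction medium. Readout: FOXO3 mRNA, TaqMan qRT-PCR, housekeeping-normalized. Bidirectional curve fit vs DMSO baseline.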

[6] = read-out: ABC Transporter (ABCB1), ABCB1 (gene 5243); experiment: LTEA_HepaRG_ABCB1: Life Technologies and Expression Analysis (LTEA) Assay for ABC Transporter (ABCB1) using HepaRG (AID 2283460); conditions: mRNA level, 48 h; actives raise or lower the signal
Method in brief: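 Expression of ABCB1 was quantified by qRT-PCR against three housekeeping genes after human HepaRG cultures received test chemicals for 48 hours. Concentrations spanned eight half-log steps topping at 100 uM in 0.5% DMSO; gain or loss of signal was fitted relative to vehicle.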

[7] = read-out: growth arrest and DNA damage 45 (GADD45B), GADD45B (gene 4616); experiment: LTEA_HepaRG_GADD45B: Life Technologies and Expression Analysis (LTEA) Assay for growth arrest and DNA damage 45 (GADD45B) using HepaRG (AID 2283461); conditions: mRNA level, 48 h; actives raise or lower the signal
Method in brief: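 qRT-PCR read-out (Fluidigm TaqMan, housekeeping-normalized) of mRNA change in human HepaRG cells after 48 h chemical exposure; 8-point curve, top 100 uM, half-log steps, 0.5% DMSO vehicle; gain or loss fitted relative to DMSO baseline.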

[8] = read-out: ABC Transporter (ABCC3), ABCC3 (gene 8714); experiment: LTEA_HepaRG_ABCC3: Life Technologies and Expression Analysis (LTEA) Assay for ABC Transporter (ABCC3) using HepaRG (AID 2283462); conditions: mRNA level, 48 h; actives raise or lower the signal
Method in brief: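 qRT-PCR read-out of ABCC3 transcript, normalized to three housekeeping genes (ACTB, GAPDH, POLR2A), after 48 h chemical exposure of human HepaRG cells. Eight half-log concentrations, highest 100 uM, in 0.5% DMSO; gain or loss fitted relative to DMSO baseline.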

[9] = read-out: CFLAR gene, CFLAR (gene 8837); experiment: LTEA_HepaRG_CFLAR: Life Technologies and Expression Analysis (LTEA) Assay for CFLAR gene using HepaRG (AID 2283455); conditions: mRNA level, 48 h; actives raise or lower the signal
Method in brief: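 HepaRG, 48 h exposure, 8-pt conc-response (100 uM top, half-log), 0.5% DMSO vehicle, duplicates. CFLAR expression by qRT-PCR; ACTB/GAPDH/POLR2A normalization; gain or loss fit vs DMSO baseline.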

[10] = CEETOX_H295R_TESTO: CeeTox H295R High-throughput Steroidogenesis Assay for Testosterone (TESTO) (AID 2283457); conditions: actives raise or lower the signal;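 for AC50: cells exposed to chemicals for 48 h before medium collection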
Method in brief: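 Readout: testosterone quantified by HPLC-MS/MS (C18, ESI positive) after MTBE liquid-liquid extraction of culture medium. Cells were H295R, 48 h chemical exposure per OECD 456 with modifications. Gain or loss of signal fitted relative to DMSO.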

Measured: AC50

COc1nn(CSP(=S)(OC)OC)c(=O)s1
active: [2] 24.3 µM
not listed: [9] | [10]
inactive: all other assays above

O=[N+]([O-])/N=C1\NCCN1Cc1ccc(Cl)nc1
active: [1] 34.6 µM | [2] 9.92 µM | [9] 26.3 µM | [4] 23.6 µM | [5] 26.9 µM | [6] 15.9 µM
inactive: [10] | [7]

CC(C)(C)C(O)C(Oc1ccc(Cl)cc1)n1cncn1 (configuration not stated)
active: [2] 23.1 µM and 18.4 µM and 22 µM | [6] 4.64 µM and 7.44 µM and 3.5 µM
inactive: [1] | [4] | [5] | [7]

C[C@H]1[C@H](c2ccc(Cl)cc2)SC(=O)N1C(=O)NC1CCCCC1
inactive: [10] | [5]
active: [1] 75 µM | [2] 14.9 µM | [3] 83.2 µM | [4] 75.8 µM | [6] 32.8 µM | [7] 82.2 µM

CNC(=O)CSP(=S)(OC)OC
active: [2] 24.8 µM
not listed: [3] | [8] | [10]
inactive: all other assays above

Oc1ccc(Cl)cc1Cc1ccccc1
active: [2] 84.7 µM and 81.3 µM and 84.4 µM | [10] 78 µM | [5] 91.5 µM and 87.9 µM
inactive: [1] | [4] | [5] | [6] | [7]

CCCN(CCC)c1c([N+](=O)[O-])cc(C(F)(F)F)cc1[N+](=O)[O-]
active: [2] 50 µM
not listed: [3] | [9]
inactive: all other assays above

Oc1cc(Cl)ccc1Oc1ccc(Cl)cc1Cl
inactive: [1] | [3] | [4] | [5] | [6] | [7]
active: [1] 85.1 µM | [2] 77.3 µM and 88.3 µM and 79.3 µM | [4] 10.1 µM | [5] 0.067 µM

CCOCN(C(=O)CCl)c1c(C)cccc1CC
active: [1] 78.7 µM | [2] 50 µM | [7] 75.5 µM
inactive: [3] | [4] | [5] | [6]

CC[C@H](C)[C@H]1O[C@]2(C=C[C@@H]1C)C[C@@H]1C[C@@H](C/C=C(\C)[C@@H](O[C@H]3C[C@H](OC)[C@@H](O[C@H]4C[C@H](OC)[C@@H](O)[C@H](C)O4)[C@H](C)O3)[C@@H](C)/C=C/C=C3\CO[C@@H]4[C@H](O)C(C)=C[C@@H](C(=O)O1)[C@]34O)O2 (tested in a mixture with another compound)
inactive: [4] | [5]
active: [1] 14 µM | [2] 0.361 µM | [9] 30.2 µM | [6] 55.2 µM | [7] 7.13 µM

CNC(=O)/C=C(\C)OP(=O)(OC)OC
not listed: [8] | [9] | [10]
inactive: all other assays above

O=C(NC(=O)c1c(F)cccc1F)Nc1ccc(OC(F)(F)C(F)OC(F)(F)F)c(Cl)c1 (configuration not stated)
active: [2] 21.2 µM
inactive: [1] | [4] | [5] | [6] | [7]

CC1(c2ccc(Oc3ccccc3)cc2)OC(=O)N(Nc2ccccc2)C1=O (configuration not stated)
inactive: [9] | [6] | [7]
active: [1] 24.4 µM | [2] 14.1 µM | [4] 13 µM | [5] 4.78 µM

O=C(O)COc1ccc(Cl)cc1Cl
active: [2] 43.4 µM
not listed: [3] | [8] | [10]
inactive: all other assays above

O=C(Nc1ccccc1)Nc1cnns1
active: [1] 73.5 µM | [2] 73.6 µM | [8] 78.6 µM
not listed: [9] | [10]
inactive: all other assays above

O=[N+]([O-])c1c(Cl)c(Cl)c(Cl)c(Cl)c1Cl
active: [2] 81.3 µM | [7] 60.7 µM
inactive: [1] | [10] | [4] | [5] | [6]

O=C(O)C(F)(F)C(F)(F)C(F)(F)C(F)(F)C(F)(F)C(F)(F)C(F)(F)F
not listed: [3] | [8] | [10]
inactive: all other assays above

C#CCN1C(=O)COc2cc(F)c(N3C(=O)C4=C(CCCC4)C3=O)cc21
active: [2] 65.6 µM | [6] 9.92 µM
inactive: [1] | [10] | [4] | [5] | [7]

CCC(C)(C)C(=O)OC1=C(c2ccc(Cl)cc2Cl)C(=O)OC12CCCCC2
active: [1] 66.4 µM | [2] 50 µM
inactive: [10] | [4] | [5] | [6] | [7]

CN1CSC(=S)N(C)C1
active: [2] 28.4 µM
not listed: [8] | [9] | [10]
inactive: all other assays above
